The panel holds about 79,000 compounds, 15% with a hit somewhere; the sample as a whole holds those more often. A number with no mark means an inactive call. Active and inactive are the calls of the source. Cut-off read from the data, not from the text of the source: active = growth inhibition above about 70%; inactive = the rest.

Results on nine compounds are retold here after PubChem BioAssay (NCI).

The nature of test [1]: NCI Yeast Anticancer Drug Screen. Data for the rad50 strain (AID 155).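 Note: 0% = growth of vehicle-only cultures of the same strain.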 Conditions: S. cerevisiae rad50 strain growth inhibition, hits give high values. Put shortly:
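Compounds were tested on a yeast strain with an engineered DNA damage repair alteration; the reported value is growth inhibition normalised to vehicle treatment.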

Test [2] in a line: NCI Yeast Anticancer Drug Screen. Data for the mec2-1 strain (AID 157). The conditions noted are these: S. cerevisiae mec2-1 strain, hits give high values. Put shortly:
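Test agents were screened against the mec2-1 yeast strain, with defined DNA repair or cell cycle alteration. Growth was scored as inhibition against vehicle-only controls.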

Test [3] in a line: NCI Yeast Anticancer Drug Screen. Data for the sgs1 mgt1 strain (AID 161).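 Note: 0% = growth of cultures given vehicle only.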 The conditions noted are these: S. cerevisiae sgs1 mgt1 strain, hits give high values. Summed up: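 Read-out: growth inhibition vs vehicle controls. Cells: mutant yeast strain deficient in DNA damage repair.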
The nature of test [4]: NCI Yeast Anticancer Drug Screen. Data for the cln2 rad14 strain (AID 165).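 Note: 0% = growth equal to vehicle treated cultures.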 Conditions: S. cerevisiae cln2 rad14 strain, hits give high values. Put shortly:
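Growth of compound-exposed yeast (cln2 rad14 genotype) measured and expressed as inhibition relative to vehicle.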

The nature of test [5]: NCI Yeast Anticancer Drug Screen. Data for the bub3 strain (AID 167). The conditions noted are these: S. cerevisiae bub3 mutant strain, hits give high values. Summed up: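 Growth of a checkpoint-deficient yeast mutant is measured after compound exposure. Values represent inhibition relative to vehicle.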
Test [6] can be described thus: NCI Yeast Anticancer Drug Screen. Data for the mlh1 rad18 strain (AID 175). The conditions noted are these: S. cerevisiae mlh1 rad18 strain growth inhibition, hits give high values. Summed up:
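In this whole-cell yeast screen, a strain with altered DNA damage repair is challenged with compound, and its growth is measured against matched vehicle-treated controls.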

The mark [7] stands for this setting: at 5.0 µM (retest, dose inferred, filed as 0.5).
The mark [8] stands for this setting: at 50.0 µM (retest, dose inferred, filed as 5.0).

For the compound `O=Nc1c(O)ccc2ccccc12.[Fe].[Na+]`, the growth inhibition was 7% in test [1] (setting [7]); 97% (active) in test [1] (setting [8]); 97.2% (active) in test [1] (at 50.0 µM); 14% in test [2] (setting [7]); 98% (active) in test [2] (setting [8]); 97.7% (active) in test [2] (at 50.0 µM). Moreover, the growth inhibition in test [3] (setting [7]) was 8%; in test [3] (setting [8]), 98% (active); in test [3] (at 50.0 µM), 98.5% (active); in test [4] (setting [7]), -2%; in test [4] (setting [8]), 96% (active); in test [4] (at 50.0 µM), 96.6% (active). Also, the growth inhibition in test [5] (setting [7]) is 13%; in test [5] (setting [8]), 98% (active); in test [5] (at 50.0 µM) it was 97.6% (active); in test [6] (setting [7]) it was 4%; in test [6] (setting [8]), 97% (active); in test [6] (at 50.0 µM), 96.2% (active).

Turning to `N#Cc1snc2sc(=O)sc12`, the growth inhibition in test [1] (setting [7]) was 99% (active); in test [1] (setting [8]) it was 100% (active); in test [1] (at 50.0 µM), 99.5% (active); in test [2] (setting [7]), 100% (active); in test [2] (setting [8]) it was 99% (active); in test [2] (at 50.0 µM), 99.7% (active). The growth inhibition is 100% (active) in test [3] (setting [7]); 100% (active) in test [3] (setting [8]); 99.5% (active) in test [3] (at 50.0 µM); 99% (active) in test [4] (setting [7]); 100% (active) in test [4] (setting [8]); 99.2% (active) in test [4] (at 50.0 µM). For the same compound, the growth inhibition in test [5] (setting [7]) was 100% (active); in test [5] (setting [8]), 99% (active); in test [5] (at 50.0 µM) it was 99.2% (active); in test [6] (setting [7]), 100% (active); in test [6] (setting [8]) it was 99% (active); in test [6] (at 50.0 µM) it was 99.5% (active).

Turning to `COc1ccc(-c2cscc2N)cc1`, the growth inhibition in test [1] (setting [7]) was -7%; in test [1] (setting [8]), 72% (active); in test [1] (at 50.0 µM) it was 67.5%; in test [2] (setting [7]), -15%; in test [2] (setting [8]) it was 46%; in test [2] (at 50.0 µM), 87.2% (active). For the same compound, the growth inhibition in test [3] (setting [7]) is -9%; in test [3] (setting [8]) it was 38%; in test [3] (at 50.0 µM), 51.9%; in test [4] (setting [7]), -6%; in test [4] (setting [8]) it was 89% (active); in test [4] (at 50.0 µM), 46.1%. The growth inhibition was -19% in test [5] (setting [7]); 91% (active) in test [5] (setting [8]); 92.2% (active) in test [5] (at 50.0 µM); -1% in test [6] (setting [7]); 56% in test [6] (setting [8]); 89% (active) in test [6] (at 50.0 µM).

On to `O=C1CCCCCC1Cc1cc(O)c(CC2CCCCCC2=O)cc1O` (configuration not stated), for which the growth inhibition in test [1] (setting [7]) was 10%; in test [1] (setting [8]) it was 54%; in test [1] (at 50.0 µM) it was 91.8% (active); in test [2] (setting [7]) it was 8%; in test [2] (setting [8]) it was 34%; in test [2] (at 50.0 µM), 80.2% (active). In addition, the growth inhibition in test [3] (setting [7]) is 12%; in test [3] (setting [8]) it was 82% (active); in test [3] (at 50.0 µM) it was 86.5% (active); in test [4] (setting [7]), -6%; in test [4] (setting [8]), 32%; in test [4] (at 50.0 µM) it was 11.2%. The growth inhibition is -3% in test [5] (setting [7]); 33% in test [5] (setting [8]); 64.2% in test [5] (at 50.0 µM); 8% in test [6] (setting [7]); 88% (active) in test [6] (setting [8]); 35.2% in test [6] (at 50.0 µM).

On to `COc1cc(C2=N/C(=C\c3ccccc3O)C(=O)O2)cc(OC)c1OC`, for which the growth inhibition was -23% in test [1] (setting [7]); -22% in test [1] (setting [8]); -9.9% in test [1] (at 50.0 µM); -8% in test [2] (setting [7]); -21% in test [2] (setting [8]); -27.1% in test [2] (at 50.0 µM). Moreover, the growth inhibition is -15% in test [3] (setting [7]); -6% in test [3] (setting [8]); 4.05% in test [3] (at 50.0 µM); 0% in test [4] (setting [7]); 2% in test [4] (setting [8]); 8.7% in test [4] (at 50.0 µM). The growth inhibition in test [5] (setting [7]) was -20%; in test [5] (setting [8]), -23%; in test [5] (at 50.0 µM), 10.8%; in test [6] (setting [7]) it was -43%; in test [6] (setting [8]) it was -47%; in test [6] (at 50.0 µM), 0.65%.

With `Cc1ccnc(NC(c2ccccc2)c2ccc3cccnc3c2O)c1` (configuration not stated), the growth inhibition was 0% in test [1] (setting [7]); 95% (active) in test [1] (setting [8]); 98.3% (active) in test [1] (at 50.0 µM); -5% in test [2] (setting [7]); 97% (active) in test [2] (setting [8]); 96.3% (active) in test [2] (at 50.0 µM). The growth inhibition in test [3] (setting [7]) was -3%; in test [3] (setting [8]), 95% (active); in test [3] (at 50.0 µM), 97.7% (active); in test [4] (setting [7]) it was -7%; in test [4] (setting [8]) it was 95% (active); in test [4] (at 50.0 µM), 95.4% (active). Moreover, the growth inhibition in test [5] (setting [7]) was -6%; in test [5] (setting [8]), 96% (active); in test [5] (at 50.0 µM), 98.7% (active); in test [6] (setting [7]) it was 6%; in test [6] (setting [8]) it was 95% (active); in test [6] (at 50.0 µM), 97.4% (active).

With `Cc1cc2nc(CS)[nH]c2cc1C`, the growth inhibition in test [1] (setting [7]) was -13%; in test [1] (setting [8]), 41%; in test [1] (at 50.0 µM), 66.3%; in test [2] (setting [7]), 4%; in test [2] (setting [8]) it was 44%; in test [2] (at 50.0 µM), 51.9%. Also, the growth inhibition is 15% in test [3] (setting [7]); 70% (active) in test [3] (setting [8]); 70.8% (active) in test [3] (at 50.0 µM); 31% in test [4] (setting [7]); 51% in test [4] (setting [8]); 43.2% in test [4] (at 50.0 µM). Also, the growth inhibition is 26% in test [5] (setting [7]); 85% (active) in test [5] (setting [8]); 55.9% in test [5] (at 50.0 µM); -13% in test [6] (setting [7]); 61% in test [6] (setting [8]); 44.2% in test [6] (at 50.0 µM).

`CC(C)/C(Cl)=N\OC(=O)Nc1ccc(S(N)(=O)=O)cc1`: the growth inhibition is 15% in test [1] (setting [7]); 30% in test [1] (setting [8]); 12.7% in test [1] (at 50.0 µM); 26% in test [2] (setting [7]); 28% in test [2] (setting [8]); 18.8% in test [2] (at 50.0 µM). For the same compound, the growth inhibition in test [3] (setting [7]) was 2%; in test [3] (setting [8]), -23%; in test [3] (at 50.0 µM), 68%; in test [4] (setting [7]), 21%; in test [4] (setting [8]), 33%; in test [4] (at 50.0 µM), 45%. Further, the growth inhibition in test [5] (setting [7]) is 7%; in test [5] (setting [8]), 26%; in test [5] (at 50.0 µM), 77.2% (active); in test [6] (setting [7]), 22%; in test [6] (setting [8]) it was 38%; in test [6] (at 50.0 µM), -38.8%.

Regarding `CC(C)N(CN1C(=O)N/C(=C/c2cccc(/C=C3/NC(=O)N(CN(C(C)C)C(C)C)C3=O)c2)C1=O)C(C)C`, the growth inhibition in test [1] (setting [7]) was 7%; in test [1] (setting [8]), 8%; in test [1] (at 50.0 µM), 21%; in test [2] (setting [7]), -15%; in test [2] (setting [8]), -11%; in test [2] (at 50.0 µM), 2.95%. Also, the growth inhibition in test [3] (setting [7]) was -1%; in test [3] (setting [8]), 3%; in test [3] (at 50.0 µM), -2.5%; in test [4] (setting [7]), -19%; in test [4] (setting [8]), -15%; in test [4] (at 50.0 µM) it was 63.4%. In addition, the growth inhibition in test [5] (setting [7]) was 12%; in test [5] (setting [8]), 30%; in test [5] (at 50.0 µM), 17.6%; in test [6] (setting [7]) it was 7%; in test [6] (setting [8]), 8%; in test [6] (at 50.0 µM), -4.65%.
